Results taken from PubChem BioAssay (NCATS).

test: qHTS profiling of the MIPE4 collection as inhibitors of Plasmodium falciparum (HB3) proliferation (AID 743347);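 further: plate controls were DMSO vehicle wells for no effect and artemisinin wells for full effect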; settings: P. falciparum HB3 in erythrocytes, SYBR Green DNA, 72 h; at 28.5 µM (top of the series) unless noted
How it was run: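 Parasite DNA was quantified by SYBR Green I fluorescence (ex 485, em 535 nm) after overnight lysis in saponin/Triton buffer at room temperature. Cultures at 0.3% parasitemia and 2.5% hematocrit were first exposed to compound for 72 h at 37 C; signals were normalised to artemisinin (0.29 uM) and vehicle wells.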

Question: With COc1ccccc1OCC(O)COC(N)=O (configuration not stated) as the compound, how does the growth, % of control read?
Answer: 111%

Question: Which growth, % of control does the source give for C1CCC(C(CC2CCCCN2)C2CCCCC2)CC1 (configuration not stated) here?
Answer: 1.94%

Question: For COC(c1ccccc1)(c1ccccc1)[C@H](Oc1nc(C)cc(C)n1)C(=O)O, which growth, % of control is on record?
Answer: 105%

Question: Which growth, % of control does the source give for N[C@@H](C(=O)N[C@@H]1C(=O)N2C(C(=O)O)=C(Cl)CS[C@H]12)c1ccccc1 here?
Answer: 97.6%

Question: For OCc1ccc(-c2nn(Cc3ccccc3)c3ccccc23)o1, which growth, % of control is on record?
Answer: 21.8%

Question: With CS(=O)(=O)c1ccc([C@@H](O)[C@@H](CO)NC(=O)C(Cl)Cl)cc1 as the compound, how does the growth, % of control read?
Answer: 56.8%

Question: Which growth, % of control does the source give for O=c1oc2c(O)c(O)cc3c(=O)oc4c(O)c(O)cc1c4c23 here?
Answer: 6.72%

Question: Which growth, % of control does the source give for NS(=O)(=O)c1cc2c(cc1Cl)NC(C(Cl)Cl)NS2(=O)=O (configuration not stated) here?
Answer: 60.5%

Question: For CCCCCCNC(=O)n1cc(F)c(=O)[nH]c1=O, which growth, % of control is on record?
Answer: 71.2%

Question: With CC(=O)[C@H]1CC[C@H]2[C@@H]3CC=C4C[C@@H](O)CC[C@]4(C)[C@H]3CC[C@]12C as the compound, how does the growth, % of control read?
Answer: 65.7%

Question: For CCCc1nc(C)c2c(=O)[nH]c(-c3cc(S(=O)(=O)N4CCN(CC)CC4)ccc3OCC)nn12, which growth, % of control is on record?
Answer: 9.8%

Question: For COc1c(N2CCNC(C)C2)c(F)cc2c(=O)c(C(=O)O)cn(C3CC3)c12 (configuration not stated), which growth, % of control is on record?
Answer: 21.7%

Question: With CN1CCCC(n2nc(Cc3ccc(Cl)cc3)c3ccccc3c2=O)CC1 (configuration not stated) as the compound, how does the growth, % of control read?
Answer: 2.79%

Question: For CCOc1cc(N)c(Cl)cc1C(=O)NCC1CN(Cc2ccc(F)cc2)CCO1 (configuration not stated), which growth, % of control is on record?
Answer: 99%

Question: With Cn1c(=O)c2c(ncn2CC(O)CO)n(C)c1=O (configuration not stated) as the compound, how does the growth, % of control read?
Answer: 56.5%

Question: Which growth, % of control does the source give for COCCCOc1cc(C[C@@H](C[C@H](N)[C@@H](O)C[C@H](C(=O)NCC(C)(C)C(N)=O)C(C)C)C(C)C)ccc1OC here?
Answer: 86.2%

Question: For CO[C@@]12[C@H](COC(N)=O)C3=C(C(=O)C(C)=C(N)C3=O)N1C[C@@H]1N[C@@H]12, which growth, % of control is on record?
Answer: 2.97%

Question: With CC1=CC(=O)c2ccccc2C1=O as the compound, how does the growth, % of control read?
Answer: 23.6%

Question: Which growth, % of control does the source give for COc1cc2nc(N3CCCN(C)CC3)nc(NC3CCN(Cc4ccccc4)CC3)c2cc1OC here?
Answer: 8.7%

Question: Which growth, % of control does the source give for C[C@@H](NCCCc1cccc(C(F)(F)F)c1)c1cccc2ccccc12 here?
Answer: 4.3%

Question: Which growth, % of control does the source give for COc1nc(N)nc2c1ncn2[C@@H]1O[C@H](CO)[C@@H](O)[C@@H]1O here?
Answer: 85.6%

Question: For Nc1nc(N)c2nc(CNc3ccc(C(=O)NC(CCC(=O)O)C(=O)O)cc3)cnc2n1 (configuration not stated), which growth, % of control is on record?
Answer: 23.4%

Question: For CCC(=O)O[C@]1(C(=O)CCl)[C@@H](C)C[C@H]2[C@@H]3CCC4=CC(=O)C=C[C@]4(C)[C@@]3(F)[C@@H](O)C[C@@]21C, which growth, % of control is on record?
Answer: 8.53%

Question: Which growth, % of control does the source give for CCOC(=O)c1ccc(C#Cc2ccc3c(c2)C(C)(C)CCS3)nc1 here?
Answer: 50.6%

Question: With CCN1CCCC1CNC(=O)c1cc(S(N)(=O)=O)ccc1OC (configuration not stated) as the compound, how does the growth, % of control read?
Answer: 70.9%

Question: Which growth, % of control does the source give for O=C(O)c1cccnc1 here?
Answer: 87.4%

Question: With COc1cc2c(Nc3ccc(Br)cc3F)ncnc2cc1OCC1CCN(C)CC1 as the compound, how does the growth, % of control read?
Answer: 3.4%

Question: With CNC(=O)c1cc(Oc2ccc(NC(=O)Nc3ccc(Cl)c(C(F)(F)F)c3)cc2)ccn1 as the compound, how does the growth, % of control read?
Answer: 12.2%

Question: With CCC(=O)O[C@]1(C(=O)SCF)[C@H](C)C[C@H]2[C@@H]3C[C@H](F)C4=CC(=O)C=C[C@]4(C)[C@@]3(F)[C@@H](O)C[C@@]21C as the compound, how does the growth, % of control read?
Answer: 87.8%

Question: For C[C@]12C=CC(=O)C=C1CC[C@@H]1[C@@H]2C(=O)C[C@@]2(C)[C@H]1CC[C@]2(O)C(=O)CO, which growth, % of control is on record?
Answer: 104% [at 9.64 µM]

Question: For COc1ccc(-c2ccc3cc(C(=O)O)ccc3c2)cc1C12CC3CC(CC(C3)C1)C2, which growth, % of control is on record?
Answer: 111%

Question: With CCn1cc(C(=O)O)c(=O)c2cc(F)c(N3CCNCC3)nc21 as the compound, how does the growth, % of control read?
Answer: 56.4%

Question: With NCCCC(O)(P(=O)(O)O)P(=O)(O)O as the compound, how does the growth, % of control read?
Answer: 117%

Question: Which growth, % of control does the source give for CCOC(=O)[C@H](CCc1ccccc1)N[C@H]1CS[C@H](c2cccs2)CN(CC(=O)O)C1=O here?
Answer: 6.02%

Question: For Nc1nc(=S)c2[nH]cnc2[nH]1, which growth, % of control is on record?
Answer: 216%

Question: Which growth, % of control does the source give for CC(C)(C)NC(=O)[C@H]1CC[C@H]2[C@@H]3CC[C@H]4NC(=O)C=C[C@]4(C)[C@H]3CC[C@]12C here?
Answer: 72.9%

Question: Which growth, % of control does the source give for COc1ccc2cc3[n+](cc2c1OC)CCc1cc2c(cc1-3)OCO2 here?
Answer: 4.47%
